Source: PubChem BioAssay (National Center for Advancing Translational Sciences (NCATS))
MARV entry inh: inhibitors of Marburg virus binding or entry into cells | Potency, µM (top dose mostly 49.2 µM), for the others: at the highest dose activity change, negative = inhibition, hits mostly inhibitors | AID 720532 | 6.5% of 18,000 active | Marburg virus pseudotype entry/binding inhibition, cell-based
LASV entry inh: inhibitors of Lassa virus binding or entry into cells. Lassa virus pseudotyped entry inhibition, cell-based qHTS. Potency, µM (top dose mostly 49.2 µM), without a hit: at the highest dose activity change, negative = inhibition, hits mostly inhibitors. 4.1% of 18,000 active
An asterisk follows results filed as active; u = inconclusive; x = no result given; ! = not active in a repeat; [ ] = remark or other dose. An excerpt weighted towards active compounds, which were near 8% of everything screened. The call rests on the fitted dose curve; tested in HEK293 cells. On the % scale 0 is the no-effect control and ±100 the full control effect; potency means the concentration at half of the fitted maximal effect.

SMILES	MARV entry inh	LASV entry inh
CCC1(C2CCN(Cc3ccccn3)CC2)NC(=O)N(CC2COc3ccccc3O2)C1=O (configuration not stated)	-1%	-8%
CC1CCC2C(C)C(=O)OC3O[C@]4(C)CCC1[C@@]32OO4 (some centres not stated)	-26%	-23%
COc1ccc(CNC(=O)c2ccc(-c3cc(-c4nnc(C)o4)ccc3C)cc2)cc1	-34%	x
Nc1nc(N)c2nc(CNc3ccc(C(=O)N[C@@H](CCC(=O)O)C(=O)O)cc3)cnc2n1	-5%	2%
Nc1ccc2cc3ccc(N)cc3nc2c1	10µM*	25µM*
C=C(C(C)=O)C(O)C=Cc1ccco1 (configuration not stated)	3%[8.59 µM]	0%[8.59 µM]
COC1C(O)CC(=O)OC(C)C/C=C/C=C/[C@@H](OC2CCC(N(C)C)C(C)O2)C(C)C[C@@H](CC=O)[C@@H]1O[C@H]1OC(C)[C@H](O[C@@H]2C[C@@](C)(O)C(O)C(C)O2)C(N(C)C)C1O (some centres not stated)	6.3µM*	-20%
O=C(O)c1cc(O)c2c(c1)C(=O)c1cccc(O)c1C2=O	13µM*	-2%
C[C@@H]1C[C@H]2CC(=O)N3[C@H](CC(=O)N2[C@H]1c1ccccc1)C[C@@H](C)[C@@H]3c1ccccc1	15%[8.59 µM]	6%[8.59 µM]
COc1cc2c(cc1O)-c1c(O)c(OC)cc3c1[C@H](C2)N(C)CC3	-28%	4%
CSCC[C@@H]1NC(=O)[C@@H]2CSCCS(=O)(=O)N2C1=O	28%	19%
COC(=O)C1=C(C(=O)OC)[C@@H]2N(C)c3ccccc3[C@@]23C[C@@H](C(=O)OC)N(C(=O)Nc2cccc(C#N)c2)C3=N1	27%[8.59 µM]	0%[8.59 µM]
COc1ccc(N2C[C@H](Cc3ccccc3)[C@@H](CC(=O)Nc3ccccc3)C2=O)cc1	-27%	x
C=C1[C@H](CO)[C@@H](O)C[C@@H]1n1cnc2c(=O)[nH]c(N)nc21	-1%	-9%
COc1ccc(-c2nc(-c3ccccc3)oc2NC2CCCCC2)cc1	31%[8.59 µM]	12%[8.59 µM]
CC1O[C@@H](OC2CC(O)[C@@]3(CO)C4C(O)C[C@@]5(C)C(C6=CC(=O)OC6)CC[C@]5(O)C4CC[C@]3(O)C2)C(O)C(O)C1O (some centres not stated)	0.28µM*	0.32µM*
Cc1c(C2CCN(CCc3ccccc3)CC2)noc1-c1ccc(Cl)cc1	11µM*	-12%
CCN1C(=NCc2cc(OC)c(OC)c(OC)c2)NC(c2ccccc2)C(C(=O)OC)=C1C (configuration not stated)	43%[8.59 µM]	-3%[8.59 µM]
CC[C@H]1[C@@H]2C=C[C@@H]3[C@H]4C/C=C\C(=O)NCCC[C@@H]5NC(=O)C(=C5O)C(=O)CC[C@@H]4C[C@@H]3[C@H]2C[C@H]1C	14µM*	28µM*
CCCCCC(=O)N1C[C@@H](n2cc(COC(=O)c3ccccc3)nn2)[C@H](O)C[C@H]1c1ccc(OC)cc1	26%	-20%
COc1ccccc1CNc1ncnc2ccc(-c3ccccc3CN(C)C)cc12	20µM*	-6%
C[C@@]12CC3CC(N)(C1)C[C@@](C)(C3)C2	u	1%[17.8 µM]
Cc1cc2c(c(=O)n1Cc1ccccc1)[C@H]1O[C@](c3ccsc3)(Cc3ccccc31)O2	-12%[8.59 µM]	5%[8.59 µM]
C[C@@H]1CC[C@H]2C(=O)N3[C@@H](CC[C@@H](C)[C@@H]3c3ccc(-c4ccco4)cc3)C(=O)N2[C@@H]1c1ccc(-c2ccco2)cc1	-2%[8.59 µM]	-1%[8.59 µM]
Oc1ccc(/C=C\c2cc(O)cc(O)c2)cc1	11µM*	10µM*
SMILES	MARV entry inh	LASV entry inh
CN(C)CCCN1c2ccccc2CCc2ccc(Cl)cc21	8.9µM*	11µM*!
Nc1ncn(C2CC(O)C(CO)O2)c(=O)n1 (configuration not stated)	-6%	-12%
O=S1(=O)N[C@H](Cc2ccccc2)COc2cc(NCCO)ccc21	20%	16%
CC[n+]1c(-c2ccccc2)c2cc(N)ccc2c2ccc(N)cc21	8.9µM*	u
CCOC(=O)C1(C(=O)OCC)Cc2ccc(C(C)=O)cc2C1	-20%[8.59 µM]	x
CC(CCN1CCCCc2nc(C)c(C)cc21)=NO[C@H](C)c1cn([C@H](CO)Cc2ccccc2)nn1	u	9%[8.59 µM]
COC1=C[C@H](C(=O)NC2CCN(Cc3ccccc3)CC2)[C@@]2(C)Cc3ccccc3[C@@H]2CC1=O	-18%[8.59 µM]	28%[8.59 µM]
COc1cc2ncn(-c3cc(OC(C)c4ccccc4Cl)c(C(N)=O)s3)c2cc1OC (configuration not stated)	3.5µM*	x
[H+].[H+].[Hg+2].[O-]B([O-])[O-].[c-]1ccccc1	u	1µM*
O=C(OCc1cn([C@H]2C[C@H](c3ccc(Cl)cc3)N(C(=O)C3CCCCC3)C[C@H]2O)nn1)c1ccccc1	u	-2%
C[C@@H]1CC[C@H]2C(=O)N(Cc3cccc([N+](=O)[O-])c3)C[C@@H](O)CN2[C@@H]1c1ccc(Br)cc1	-13%[8.59 µM]	-10%[8.59 µM]
CCOC(=O)[C@]12C[C@]3(C)CCN(C(=O)N[C@@H]1c1ccccc1)[C@@H]32	34%[8.59 µM]	-19%[8.59 µM]
Nc1ccc(O)c([N+](=O)[O-])c1	-16%[107 µM]	-15%[107 µM]
Nc1ccc(O)cc1	50µM*	45µM*
OC[C@H]1O[C@@H](n2cnc3c(NCc4ccco4)ncnc32)[C@H](O)[C@@H]1O	13µM*	u
CCCCC(C)/C=C(C)/C=C(\C)C(=O)NC1=CC(O)(/C=C/C=C/C=C/C(=O)NC2=C(O)CCC2=O)C2OC2C1=O (configuration not stated)	3.2µM*	7.1µM*
O=C(Cc1ccc(Cl)c(Cl)c1)N1CCCC[C@H]1CN1CCCC1	u	-25%
COc1ccccc1O	24%[107 µM]	-13%[107 µM]
Cc1ccc2nc(NCCN)c3ncc(C)n3c2c1	7.9µM*	u
CCCNC(=O)OC[C@H]1O[C@H](CCON=C2C[C@@H](O)[C@@H](O)[C@@H]3[C@H]4C(=O)N(CC)C(=O)[C@@H]4CC[C@H]23)C=C[C@H]1Oc1ccc(OC)cc1	0%[8.59 µM]	-3%[8.59 µM]
Oc1ccc2c3c1O[C@H]1c4c(c5ccccc5n4Cc4ccccc4)C[C@@]4(O)C(C2)N(CC2CC2)CC[C@]314	7.9µM*	14µM*
CC1(C)CC[C@]2(C(=O)O)CC[C@]3(C)C(=CCC4[C@@]5(C)CC[C@H](O)C(C)(C)[C@@H]5CC[C@]43C)C2C1 (some centres not stated)	-17%	u
Cn1cnnc1Sc1c([N+](=O)[O-])ncn1C	-3%	-9%
CCOC(=O)C1=C(C)NC(C)=C(C(=O)OC)[C@@H]1c1cccc([N+](=O)[O-])c1	-21%[17.8 µM]	-3%[17.8 µM]
CC(=O)O[C@H]1C[C@H](O[C@H]2[C@@H](O)C[C@H](O[C@H]3[C@@H](O)C[C@H](OC4CC[C@@]5(C)C(CC[C@@H]6[C@@H]5CC[C@]5(C)[C@@H](C7=CC(=O)OC7)[C@@H](O)C[C@]65O)C4)O[C@@H]3C)O[C@@H]2C)O[C@H](C)[C@H]1O[C@@H]1O[C@H](CO)[C@@H](O)[C@H](O)[C@H]1O (some centres not stated)	u	2.8µM*
